Compound activity as filed in PubChem.
Shown are actives, neighbours in structure and some others; about 7.8% of the full set was active somewhere.
FLuc inh: inhibitors of firefly luciferase. P08659. 72,000 compounds, 2.2% hits. Potency, µM (highest dose often 57.1 µM), without a hit: at the top dose activity change, negative = inhibition, hits mostly inhibitors. purified firefly luciferase, luminescence, 8 min; also: potency is read from the fitted curve at half-maximal effect; % is scaled to controls: 0 for no effect and ±100 for the full control effect; nearly all actives have a fitted effect of over 40% in size
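Firefly luciferase (PKLight detection mix) with 10 uM ATP in pH 7.2 imidazole buffer (KCl, MgCl2, Tween 20, BSA). Compounds tested across a concentration series (qHTS). Luminescence read after 8 min at ambient temperature.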
Tau fil binding: binds recombinant human tau filaments | Potency, µM (titrated, usually from 57.1 µM), for inactives: at the top dose activity change, negative = inhibition | 71,000 compounds, 2% hits | AID 596 | P10636 | recombinant tau filaments, thioflavin S fluorescence, 15 h; filaments grown with octadecylsulfate alongside compound;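 also: potency is read from the fitted curve at half-maximal effect; % is scaled to controls: 0 for no effect and ±100 for the full control effect; actives lower thioflavin S fluorescence by blocking filaments or displacing dye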
Target sequence (P10636 whole entry, looked up): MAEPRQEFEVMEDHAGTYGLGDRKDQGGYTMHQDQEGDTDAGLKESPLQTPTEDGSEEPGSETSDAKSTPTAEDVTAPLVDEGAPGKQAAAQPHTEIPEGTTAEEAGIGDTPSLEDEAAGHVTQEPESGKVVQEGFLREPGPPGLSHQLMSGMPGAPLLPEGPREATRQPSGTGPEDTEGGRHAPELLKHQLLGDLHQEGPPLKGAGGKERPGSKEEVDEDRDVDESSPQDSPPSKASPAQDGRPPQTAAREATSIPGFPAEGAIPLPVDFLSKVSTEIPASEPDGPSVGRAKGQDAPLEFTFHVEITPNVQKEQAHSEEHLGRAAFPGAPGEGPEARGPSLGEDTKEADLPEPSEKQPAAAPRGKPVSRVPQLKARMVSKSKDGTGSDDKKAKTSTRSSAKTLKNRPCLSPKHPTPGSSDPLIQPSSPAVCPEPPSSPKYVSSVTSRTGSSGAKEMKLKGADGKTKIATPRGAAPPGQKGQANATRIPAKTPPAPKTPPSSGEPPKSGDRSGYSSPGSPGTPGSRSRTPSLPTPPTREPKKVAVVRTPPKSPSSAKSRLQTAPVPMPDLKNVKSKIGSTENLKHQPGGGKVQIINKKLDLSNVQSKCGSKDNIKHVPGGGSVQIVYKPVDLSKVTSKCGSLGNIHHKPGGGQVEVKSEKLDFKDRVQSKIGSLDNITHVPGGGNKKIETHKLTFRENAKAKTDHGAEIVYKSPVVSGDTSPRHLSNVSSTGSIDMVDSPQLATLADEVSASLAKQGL
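His-tagged recombinant human tau (exons 2, 3 and 10 included), 1 uM, was induced to fibrillize by 30 uM sodium octadecylsulfate with compound present. After 15 h at 37 C, thioflavine S fluorescence (ex 450, em 510 nm) was read.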
TSHR ag: activates the human thyroid stimulating hormone receptor. P16473. HEK293-CNG-TSHR cells (CNG channel as cAMP sensor), membrane potential dye, cAMP. Potency, µM (highest dose often 57.1 µM), for inactives: at the highest dose activation, actives largely listed as activators. 73,000 compounds, 0.48% hits; active = well fitted activation curve with a large enough effect in the main read-out, with a control signal flat, not every such curve was filed as active; inconclusive = small, poorly fitted or top-dose-only effect, or a change in a side signal; inactive = no such curve, though single readings can be large or run the other way; % of control where 0% means no effect;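 also: the control signal comes from parental cells without the receptor; potency is read from the fitted curve at half-maximal effect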
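cAMP rise detected as CNG-channel membrane depolarization by fluorescent dye (emission 590 nm), 30 min after compound, following 60 min dye loading containing 100 uM RO 20-1724 at room temperature. Cells: TSHR/CNG HEK 293, with parental CNG HEK 293 as control.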
PK Bst: alters activity of Bacillus stearothermophilus pyruvate kinase; 51,000 compounds, 1.2% hits; purified pyruvate kinase, luminescence ATP production; ribose 5-phosphate activator present at AC10; Potency, µM; AID 361; in the data active = potency below about 11 µM; inconclusive = mostly about 12 µM to 25 µM;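 the screen sought inhibitors and activators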;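 also: potency is read from the fitted curve at half-maximal effect; scaled between full activation by ribose 5 phosphate and full inhibition by luteolin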
15-hLO inh: blocks human 15-lipoxygenase activity; P16050; purified 15hLO-1, xylenol orange hydroperoxide absorbance; Potency, µM (titrated, usually from 57.1 µM), without a hit: at the highest dose activity change, negative = inhibition, actives largely listed as inhibitors; 74,000 compounds, 1.4% hits; AID 887; also: potency is read from the fitted curve at half-maximal effect; % is scaled to controls: 0 for no effect and ±100 for the full control effect; nearly all actives have a fitted effect of over 55% in size
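Quantitative HTS in 25 mM Hepes pH 7.5 containing 0.01% Triton X-100: human 15hLO-1 at 40 nM, arachidonic acid at 50 uM, 6 min turnover. Product quantified via ferrous oxidation/xylenol orange, 573:405 nm absorbance ratio.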
HEK293 cAMP cs: counter-screen for TSHR agonists: cAMP increase in parental HEK293; parental HEK293 CNG cAMP sensor, membrane potential fluorescence; Potency, µM (top dose mostly 57.1 µM), inactives show at the top dose activation, usual class: activators; 73,000 compounds, 2.5% hits; also: potency is read from the fitted curve at half-maximal effect; % of control where 0% means no effect; nearly all actives have a fitted effect of over 55% in size
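Parental HEK 293 cells stably expressing a cAMP-gated CNG channel were loaded with membrane potential dye containing 100 uM RO 20-1724 for 60 min. Compound added for 30 min; depolarization read as fluorescence intensity at 590 nm.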
HEK293 cAMP cnt: TSHR-independent cAMP elevation, counter-screen; shares compounds with TSHR ag; parental HEK293 CNG biosensor, cAMP membrane potential fluorescence; activity change, negative = inhibition, % at 32.9 µM; 150 tested, under 10 active; AID 953
The depositor's hits bear a star; i = inactive; ? = inconclusive; · = not tested or not shown; ! = not confirmed by another sample; [ ] = dose if it differs, or a comment. Unless noted, calls follow the shape of the dose curve; as a rule, active = well fitted curve in the direction sought with a large enough effect; inconclusive = small, poorly fitted or top-dose-only effect, or another doubt; inactive = no such curve, though single readings can be large; an effect the other way counts as inactive or inconclusive.

SMILES	FLuc inh	Tau fil binding	TSHR ag	PK Bst	15-hLO inh	HEK293 cAMP cs	others
C=CCc1c(C)[nH]c(=S)c(C#N)c1C	-4%	-15%	26%	>57	16µM*	1%
COC(=O)[C@@H]1C[C@@H]1[C@@H](NP(=O)(c1ccccc1)c1ccccc1)c1ccccc1	·	7%	?	·	·	10µM*
C[C@@H](O)CN(CCN(C[C@@H](C)O)C[C@@H](C)O)C[C@@H](C)O.O=[N+]([O-])O.[Cu]	4%[11.4 µM]	?	-2%[11.4 µM]	·	4µM*	-9%[11.4 µM]
C=C1C/C(=C\C)C(=O)O[C@@H]2CCN3CC=C(COC(=O)[C@]1(C)O)[C@H]23	2%[11.4 µM]	?	-1%	·	·	3%
N#CS.N=C=S.N=C=S.[Cu].[NH2-].[NH2-].[NH2-].[NH2-].c1ccc2ncccc2c1	2%[11.4 µM]	-4%[11.4 µM]	?	·	2.5µM*	?
COc1cc2c(cc1OC)[C@@H]1C(=O)c3ccc(OC)c(CC=C(C)C)c3OC1CO2 (stereo partly specified)	·	·	·	·	16µM*	·
CCN1C[C@@]2(COC)[C@H](O)C[C@H](OC)[C@@]34[C@@H]5C[C@@]6(O)[C@H](OC(=O)c7ccccc7)[C@H]5[C@@](OC(C)=O)([C@H]([C@@H](OC)[C@H]23)[C@H]14)[C@H](O)[C@@H]6OC	2%[11.4 µM]	-6%	1%	·	·	4%
CCOc1ccc(Br)c(C2(O)CC(C)N(C)CC2C)c1 (stereo unspecified)	25µM*	9%	7%	·	-7%	-1%
CCC/C=C(\CCC)C(NP(=O)(c1ccccc1)c1ccccc1)c1ccccc1 (stereo unspecified)	·	-11%	?	·	·	?
Cc1noc(C)c1C(=O)N1CCC2(CC1)OCCO2	0%	13%	2%	>57	4%	2%
O=S(=O)(NCCO)c1cc[c]([Sb](=[O])([OH])[OH])cc1	-1%[11.4 µM]	-3%[11.4 µM]	5%[11.4 µM]	·	16%[11.4 µM]	-7%[11.4 µM]
N[C@@H]1CCc2cc(O)c(O)cc2C1	-20%	0%	1%	·	4%	4%
O=C(Nc1ccccn1)NC12CC3CC(CC(C3)C1)C2	0%	-4%	20µM*	>57	14%	26%	HEK293 cAMP cnt=-9
O=C(Cn1cc(C(=O)c2ccccc2F)c2ccccc21)NCc1ccco1	1%	213%	16%	>57	2%	7%
COC(=O)[C@H]1C[C@@H]1[C@H](NP(=O)(c1ccccc1)c1ccccc1)c1ccccc1	·	7%	?	·	·	0.5µM*
O=[N+]([O-])c1ccc(O[C@H]2O[C@@H](CO)[C@@H](O)[C@@H](O)[C@@H]2F)c([N+](=O)[O-])c1	-1%	-4%	13%	·	-1%	13%
C[C@@]12C=CC(=O)C=C1CC[C@@H]1C2=CC[C@]2(C)[C@@H]1CC[C@H]2C(=O)CN1CCN(c2cc(N3CCCC3)nc(N3CCCC3)n2)CC1	1%	6.3µM*	·	·	?	-12%
COc1cc2c(cc1O)C[C@@H]1c3c(cc(O)c(OC)c3-2)CCN1C	3%[11.4 µM]	3%[11.4 µM]	3%[11.4 µM]	·	1%[11.4 µM]	5%[11.4 µM]
COC(=O)[C@@H]1C[C@H]1[C@@H](NP(=O)(c1ccccc1)c1ccccc1)c1ccccc1	·	2%	?	·	·	13µM*
CCn1c(C)c(C(=O)O)c2cc(OC)ccc21	0%	2%	0%	>57	0%	-7%	HEK293 cAMP cnt=6[25.6 µM]
O=C(O)[C@@H]1C[C@H]1[C@@H](NP(=O)(c1ccccc1)c1ccccc1)c1ccccc1	·	6%	3%	·	·	3%
COC1=C[C@H]2[C@@H]3Cc4ccc(OC)c(O)c4[C@@]2(CCN3C)CC1=O	4%[11.4 µM]	?	11%	·	·	1%
Ic1ccccc1CN[C@@H]1C2CCN(CC2)[C@H]1C(c1ccccc1)c1ccccc1	1%	50%	?	·	24%	?
c1cnc(N2CCCC3(CCNCC3)C2)nc1	0%[11.4 µM]	-10%	2%	·	7%	9%
CNc1ccc2oc(C[C@@H]3O[C@@]4(CC[C@H]3C)O[C@@H]([C@@H](C)C(=O)c3ccc[nH]3)[C@@H](C)C[C@H]4C)nc2c1C(=O)O	-2%	-16%	16%	·	·	12%
SMILES	FLuc inh	Tau fil binding	TSHR ag	PK Bst	15-hLO inh	HEK293 cAMP cs	others
CNC(=O)[C@H]1C[C@@H]1[C@H](NP(=O)(c1ccccc1)c1ccccc1)c1ccccc1	·	11%	?	·	·	16µM*
CCC(=O)c1cn(Cc2ccccc2C#N)c2ccccc12	0%	16%	?	>57	-3%	20µM*
CN1[C@@H]2CC[C@H]1CC(O[C@@H](c1ccccc1)c1ccc(Cl)cc1)C2 (stereo partly specified)	0%	?	?	·	-1%[25.6 µM]	40µM*
Oc1c(Cl)c(Cl)cc(Cl)c1Cl	·	2%	?	·	-4%	40µM*
OC[C@H]1CCCN2CCCC[C@@H]12	-1%[11.4 µM]	?	-1%	·	·	-2%
COc1cc2c(cc1O)C[C@H]1c3c(cc(O)c(OC)c3-2)CCN1C	2%[11.4 µM]	40µM*!	8%	·	-15%[25.6 µM]	8%
CC1=CC(=O)NP(=O)(Oc2ccc3ccccc3c2)N1 (stereo unspecified)	-3%	-4%	-1%	>57	13µM*	1%
CN(C)c1ccc(N)cc1	·	13µM*	-13%	·	?	1%
CCOC(=O)c1c(C)n(Cc2ccco2)c2ccc(O)cc12	1%	28%	7%	>57	?	21%
CCN(CC)C(=O)N[C@H]1C[C@H]2c3cccc4[nH]cc(c34)C[C@@H]2N(C)C1	2%	1%	-2%	·	?	-2%
Cc1ccc(C2(O)CC(C)N(C)CC2C)cc1 (stereo unspecified)	5%	5%	1%	>57	-14%	1%
CC(C)C[C@H]1C(=O)N2CCC[C@@H]2[C@]2(O)O[C@](NC(=O)[C@H]3C=C4c5cccc6[nH]cc(c56)C[C@H]4N(C)C3)(C(C)C)C(=O)N12	-4%[11.4 µM]	i	-18%	·	·	-19%
N#Cc1ccccc1Cn1cc(C(=O)c2ccco2)c2ccccc21	1%	108%	?	>57	-20%	16µM*
C[C@]12Cc3cn4c(nc3C=C1CC[C@H]1[C@@H]2CC[C@@]2(C)[C@H]1CC[C@@]2(O)C#N)nc1ccccc14	-3%	11%	?	·	15%	?
CCCCOC(=O)COc1cc(C)cc2oc(=O)c3c(c12)CCC3	0%	49%	1%	·	-3%	9%
c1ccc(CCCN2CCN(CCOC(c3ccccc3)c3ccccc3)CC2)cc1	1%	-6%	-2%	·	25µM*	10%
CCC(=NCC1CCCO1)c1c(O)n(Cc2ccccc2)c(=O)[nH]c1=O (stereo unspecified)	3%	0%	1%	>57	-7%	4%	HEK293 cAMP cnt=6[25.6 µM]
